Shown are actives, neighbours in structure and some others; about 1.5% of the full set was active somewhere.
CRFR2-BP ag = CRF-BP/CRF-R2 complex agonism; HEK293 CRF-R2/CRF-BP, calcium dye fluorescence (FLIPR); percent of saturating CRF peptide response; activation, % at 13.2 µM; 350,000 compounds, 0.46% hits; AID 588473;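 active means activation of at least 50%, plus an integration ratio under a set limit after plate pattern correction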;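 further: plate controls were neutral control wells without compound for no effect and CRF at EC100 for full effect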
CRFR2-BP antag = antagonists of CRF-binding protein/CRF-R2 receptor complex; 350,000 compounds, 0.59% hits; inhibition, % at 11.8 µM; HEK293 CRF-R2/CRF-BP, CRF-induced calcium fluorescence; AID 588475;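 active means inhibition of the ligand-induced calcium signal above about 50% at the single tested concentration, limit read from the data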
IDE inh = inhibitors of human insulin-degrading enzyme in cells. HEK cells, FAbetaB cleavage, fluorescence polarization. inhibition, % at 5.59 µM. 320,000 compounds, 0.41% hits. AID 434962;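 active means percent inhibition above the average of all tested compounds plus 3 SD, set per screening campaign, cut at about 16% in these data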;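 further: IDE supplied by intact live HEK cells; FP after avidin binding of uncleaved biotin substrate so inhibition keeps polarization high; 0% = DMSO wells and 100% = 60 µM reference IDE inhibitor Ii1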
RTF Ca sens act = increases calcium sensitivity of human cardiac regulated thin filaments; IANBD-labeled TnC RTF fluorescence at EC20 calcium; 0% EC20 calcium, 100% full calcium; 340,000 compounds, 0.24% hits; activation, % at 7.2 µM;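 active means activation above the mean over all tested compounds plus 3 SD, cut at about 30% in these data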;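 further: rise in fluorescence read as greater calcium sensitivity of cardiac thin filaments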
IDE cell activ = boosts human insulin-degrading enzyme activity in HEK cells | 340,000 compounds, 0.073% hits | FAbeta-B cleavage, fluorescence polarization; 0% vehicle, 100% cell-free pure enzyme wells | P14735 | activation, % at 5.96 µM;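 active means activation above the mean of all tested compounds plus 3 SD, set per screening campaign, cut at about 17% in these data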
Cardiac RTF inh = cardiac RTF calcium desensitization; P19429+P45379; IANBD-labeled cardiac RTF, Ca2+ fluorescence; inhibition, % at 7.15 µM; 340,000 compounds, 0.12% hits; AID 493244;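 active means inhibition above the mean inhibition of all tested compounds plus 3 SD, cut at about 17% in these data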;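 further: assay run at fixed EC70 calcium of 1.6 mM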
RTF inh confirm = confirmation of inhibitors of cardiac thin filament calcium sensitivity; reconstituted cardiac thin filaments, calcium sensitivity fluorescence; shares compounds with Cardiac RTF inh; AID 504635; 360 compounds, 8% hits; inhibition, % at 7.15 µM; in the data active means inhibition above about 18%
Active calls of the source: *; nt = no result given; ! = a repeat was not active.

SMILES | CRFR2-BP ag | CRFR2-BP antag | IDE inh | RTF Ca sens act | IDE cell activ | Cardiac RTF inh | RTF inh confirm
CC(=O)OC[C@]12CC[C@H]3[C@@](C)(CC[C@H]4C(C)(C)CCC[C@]34C)[C@@H]1C[C@H](C1=CC(=O)O[C@@H]1OC(C)=O)O2 | nt | nt | 12 | nt | nt | nt | nt
COC(=O)c1cc2oc(C)cc2n1CC(=O)N(C)c1ccccc1 | 0 | -1 | -2 | -2 | 4 | 17* | -3
S=c1[nH]nc(-c2ccco2)n1/N=C/C=C/c1ccco1 | -5 | -9 | 0 | -12 | -3 | 18* | -9
Cc1[nH]c2ccccc2c1SCc1nnc(SCc2ccc(Cl)cc2)n1C | -1 | 4 | -1 | -4 | 3 | -6 | nt
CC(=O)Nc1ccc(S(C)(=O)=O)c(C)c1 | 1 | 3 | 7 | -5 | 4 | -7 | nt
COCCNC(=O)NC12CC3(C)CC(C)(CC(C)(C3)C1)C2 | 0 | 3 | 2 | -8 | 0 | -4 | nt
CCC(=O)OC1(C)C(=O)C2=COC(c3ccc(OC)cc3)=CC2=C(Br)C1=O (stereo unspecified) | 8 | -3 | 1 | -13 | 0 | 17* | -2
Oc1c(N=Nc2ccccc2)sc2ccccc12 | -1 | -2 | -2 | 0 | 0 | 2 | nt
O=C(CN1C(=O)/C(=C\c2ccco2)SC1=S)Nc1ccc(O)cc1C(=O)O | 1 | -8 | 3 | -9 | -1 | 18* | -3
Cc1occc1-c1nnc(SC(C)C(=O)Nc2ccccc2F)o1 (stereo unspecified) | 1 | 8 | nt | 2 | -1 | 0 | nt
O=C(COC(=O)CCSc1ccc(Cl)cc1)NCc1ccccc1Cl | 0 | 19 | 4 | -1 | 7 | 18* | -3
CCN1CCN(S(=O)(=O)c2ccc(C(=O)Nc3sc4c(c3C(N)=O)CCN(CC)C4)cc2)CC1 | 13 | -24 | 1 | 2 | -2 | -8 | nt
O=C(NC1CCCC1)c1ccc2nc(-c3ccco3)c(-c3ccco3)nc2c1 | -5 | 18 | -1 | -20 | 1 | 18* | -7
Cc1c(NC(=O)c2cc(S(=O)(=O)N3CCCCC3)ccc2Cl)c(=O)n(-c2ccccc2)n1C | -2 | 1 | 6 | -1 | 5 | -4 | nt
N=C(N)c1ccc(N=Nc2c(O)ccc3c2[nH]c2ccccc23)cc1 | -8 | -10 | nt | -24 | 8 | 26* | 30*
O=C(NCCc1c[nH]c2ccccc12)C(=O)NCC1OCCN1S(=O)(=O)c1ccccc1 (stereo unspecified) | -1 | 2 | 1 | -1 | 2 | 18* | -5
COc1ccc(/C=c2\s/c(=C\C(=O)C(C)(C)C)[nH]c2=O)cc1O | 0 | -4 | -2 | 1 | 4 | -15 | nt
c1ccc2c(c1)ccc1ncccc12 | -1 | -1 | 5 | -5 | 4 | 18* | -4
O=C(Nc1ccnn1C1CCN(Cc2cccnc2)CC1)c1ccccc1Cl | -1 | -5 | -1 | -7 | 4 | 18* | -1
N#C/C(=C(/O)COc1ccccc1)c1nc2ccccc2s1 | 40 | 41 | 8 | -2 | -1 | 0 | nt
CC1(C)CC(=O)C2=C(C1)N(Cc1ccco1)C(=O)NC2(C(F)(F)F)C(F)(F)F | -3 | -12 | 6 | -4 | 3 | 18* | -2
CCOC(=O)c1cc(N2CCCCC2)nc2ccccc12 | 0 | -21 | nt | 1 | -5 | -1 | nt
CN(Cc1cn(-c2ccccc2)nc1-c1ccc(F)cc1)C(=O)CCC(=O)O | 0 | -10 | 5 | -6 | -1 | 17* | -6
Fc1ccc([C@@H]2CCNC[C@H]2COc2ccc3c(c2)OCO3)cc1 | -1 | -4 | 4 | -1 | 3 | 20*! | -2
CCN(CC)S(=O)(=O)c1ccc(N/N=C/c2ccccc2OCC(=O)O)c([N+](=O)[O-])c1 | 0 | 10 | -1 | -1 | 9 | 19* | 0
Cc1ccc(-n2cnnn2)c2cccnc12 | 1 | -15 | 2 | 4 | 5 | -3 | nt
Nc1c(S(=O)(=O)O)cc(NC(=O)c2ccccc2)c2c1C(=O)c1ccccc1C2=O | 0 | 4 | 1 | -11 | -4 | 35* | 5
